Columns and labels:
Assay type in all cases: functional
[1] = system: Plasmodium falciparum; assay: GSK_TCMDC: Inhibition of Plasmodium falciparum 3D7 in whole red blood cells, using parasite LDH activity as an index of growth. Test compounds present at 2uM
[2] = system: Plasmodium falciparum; assay: GSK_TCMDC: Inhibition of Plasmodium falciparum Dd2 in whole red blood cells, using parasite LDH activity as an index of growth. Test compounds present at 2uM
[3] = system: HepG2; assay: GSK_TCMDC: Percent inhibition of human HepG2 cell line. Test compounds present at 10uM.

SMILES | Inhibition [1] | Inhibition [2] | Inhibition [3]
O=C(NC1CC1)c1ccc(N2CCC(COc3cccc(F)c3)CC2)nc1 | 89% | 88% | 0%
Cc1cccc2nc(-c3cccc(-c4ccc(NC(=O)CN5CCOCC5)cc4)c3)[nH]c12 | 94% | 12% | 59%
O=C(Nc1ccc(-c2nc3ccccc3[nH]2)cc1)C1CCN(Cc2ccc(F)cc2)CC1 | 100% | 91% | 13%
COc1ccccc1N1CCN(C(C(=O)NCc2ccc3c(c2)OCO3)c2ccc3c(c2)OCCCO3)CC1 (stereo not given) | 88% | 13% | 15%
N#Cc1ccc(-c2ccc(C(=O)NC3CCN(CCN4CCC(c5cn(CCOC6CCCCO6)c6ccccc56)CC4)CC3)cc2)cc1 (stereo not given) | 99% | 86% | 48%
CCN(CCN(C)C)Cc1ccc(-c2ccc(NS(=O)(=O)c3cccc(Cl)c3)cc2)cc1.O=C(O)C(F)(F)F | 97% | 40% | 43%
CCOc1ccc(S(=O)(=O)N(C)c2ccc(OCC(=O)Nc3nccs3)cc2)cc1 | 95% | 4% | 8%
CCN(CC)CCOC(=O)c1ccc(NC(=O)c2cc(-c3ccc(C)cc3)nc3ccccc23)cc1.Cl | 97% | 12% | 22%
COc1cccc(CN2CCC(N3CCc4cc(NC(=O)c5cc(C)on5)ccc43)C2)c1OC (stereo not given) | 93% | 92% | 9%
O=C(O)C(F)(F)F.O=S(=O)(NCCN1CCCC1)c1ccc(-c2cccc(CNC3Cc4ccccc4C3)c2)s1 | 98% | 69% | 57%

— ChEMBL document CHEMBL1157539, “Thousands of chemical starting points for antimalarial lead identification” (Nature, 2010)
